Counter-ions that a name gives are not always drawn. ± gives the standard deviation or the standard deviation of the averaged measurements.
Assays:
Conditions in all cases: 25 µM; exposure: 24-48 hpf
[1] = tested on: Danio rerio Tg(wt1b:EGFP) embryo, pronephros; test: glomerular separation, fold change vs DMSO control; higher = glomeruli further apart (abnormal)
Outline: (§1)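 Using a Fiji macro, distances and angles were calculated from 16 reference points set by hand on maximum projections of pronephroi imaged dorsally (470 nm, 10 z-slices) in agarose-filled 96-well plates. The dechorionated Tg(wt1b:EGFP) zebrafish embryos had received 25 μM compound in 0.5% DMSO in HEPES-buffered E3 with 0.003% PTU from 24 to 48 hpf at 28.5°C. Values more than 2 SD from a feature's mean were excluded. Each feature appears as a fold change over the mean of DMSO-treated embryos from the same day.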

[2] = tested on: Danio rerio Tg(wt1b:EGFP) embryo, pronephros; test: glomerular width (mean of left and right), fold change vs DMSO control; higher = wider glomerulus
Outline: as §1

[3] = tested on: Danio rerio Tg(wt1b:EGFP) embryo, pronephros; test: fraction of imaged embryos annotated as normal kidney; higher = less nephrotoxic; extreme values may be limits of the assay
Outline: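 Zebrafish embryos carrying Tg(wt1b:EGFP) were dechorionated and exposed to 25 μM compound (0.5% DMSO) between 24 and 48 hpf at 28.5°C. Their pronephroi were imaged by widefield fluorescence, and each embryo was classed by hand from maximum projections. The measure is the fraction of embryos per treatment falling in the normal-kidney category.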

[4] = tested on: Danio rerio Tg(wt1b:EGFP) embryo, pronephros; test: pronephric angle neck segment to proximal convoluted tubule (mean of left and right), fold change vs DMSO control; higher = larger pronephric angle
Outline: as §1

Compound | glomerular separation [1] | glomerular width [2] | fraction of imaged embryos annotated as normal kidney [3] | pronephric angle neck segment [4]
CCCC(C)C1(CC)C(=O)NC(=O)NC1=O (configuration not stated) [Pentobarbital] | 1.63 ± 0.87 | 0.987 ± 0.044 | 0.667 | 1.214 ± 0.0019
C[C@]12CC[C@@H](O)C[C@@H]1CC[C@@H]1[C@@H]2CC[C@]2(C)C(=O)CC[C@@H]12 [Androsterone] | 0.907 ± 0.17 | 0.991 ± 0.038 | 0.75 | 0.999 ± 0.015
CN[C@@H]1C[C@@H](c2ccc(Cl)c(Cl)c2)c2ccccc21 [Indatraline hydrochloride] | 0.788 ± 0.28 | 1.04 ± 0.011 | 0.833 | 0.9756 ± 0.0089
NCCc1c[nH]c2ccc(O)cc12 [Serotonin hydrochloride] | 1.61 ± 1.2 | 0.902 ± 0.038 | 0.667 | 1.064 ± 0.007
C[C@@]12N[C@@H](Cc3ccccc31)c1ccccc12 [(-)-MK 801 hydrogen maleate] | 1.02 ± 0.29 | 1.034 ± 0.0098 | 1 | 1.02 ± 0.069
C=C1C[C@@H]2[C@H](CC[C@]3(C)C(=O)CC[C@@H]23)[C@@]2(C)C=CC(=O)C=C12 [Exemestane] | 0.893 ± 0.38 | 0.932 ± 0.065 | 0.727 | 1.25 ± 0.036
O=C(CCCN1CCC2(CC1)C(=O)NCN2c1ccccc1)c1ccc(F)cc1 [Spiperone] | 1.21 ± 0.45 | 0.978 ± 0.02 | 0.833 | 1.06 ± 0.078
CC(Cc1ccc(O)cc1)NCC(O)c1cc(O)cc(O)c1 (configuration not stated) [Fenoterol hydrobromide] | 1.33 ± 0.53 | 1.051 ± 0.0075 | 1 | 0.916 ± 0.028
CCC1(CC)C(=O)C=CNC1=O [Pyrithyldione] | 0.785 ± 0.31 | 1.034 ± 0.0093 | 0.727 | 0.9934 ± 0.0041
CC(CCc1ccccc1)NC(C)C(O)c1ccc(O)cc1 (configuration not stated) [Nylidrin] | 0.871 ± 0.34 | 1.02 ± 0.035 | 0.917 | 1 ± 0.02
c1ccc2nc(N3CCNCC3)ccc2c1 [Quipazine dimaleate salt] | 1.09 ± 0.53 | 1.01 ± 0.04 | 0.75 | 1.022 ± 0.0046
CC[C@@H](C(N)=O)N1CCCC1=O [Levetiracetam] | 0.937 ± 0.41 | 1.04 ± 0.041 | 0.917 | 1.011 ± 0.0044
CN(C)C(=O)Oc1cccc([N+](C)(C)C)c1 [Neostigmine bromide] | 0.984 ± 0.28 | 0.859 ± 0.034 | 0.667 | 1.09 ± 0.053
C[C@H](N)[C@H](O)c1ccc(O)c(O)c1 [Levonordefrin] | 1.13 ± 0.33 | 1.04 ± 0.016 | 0.667 | 0.982 ± 0.012
CO[C@]12C[C@@H](COC(=O)c3cncc(Br)c3)CN(C)[C@@H]1Cc1cn(C)c3cccc2c13 [Nicergoline] | 1.02 ± 0.39 | 1.02 ± 0.037 | 1 | 0.966 ± 0.028
CC(=O)O[C@H]1CC[C@@]2(C)C(=CC[C@@H]3[C@@H]2CC[C@]2(C)C(=O)CC[C@@H]32)C1 [Dehydroisoandosterone 3-acetate] | 1.13 ± 0.35 | 0.896 ± 0.056 | 0.917 | 1.02 ± 0.043
C[C@]12CC[C@H](O)C[C@H]1CC[C@@H]1[C@@H]2C[C@@H](O)[C@]2(C)[C@@H](C3=CC(=O)OC3)CC[C@]12O [Digoxigenin] | 0.711 ± 0.21 | 0.994 ± 0.017 | 0.917 | 0.9639 ± 0.0077
CCN(C(C)=O)c1cccc(-c2ccnc3c(C#N)cnn23)c1 [Zaleplon] | 0.976 ± 0.47 | 0.943 ± 0.034 | 0.833 | 1.03 ± 0.027
CNC(=O)Oc1ccc2c(c1)[C@]1(C)CCN(C)[C@@H]1N2C [Eserine hemisulfate salt] | 1.12 ± 0.17 | 1 ± 0.0036 | 1 | 0.981 ± 0.013
C[C@]12CCC(=O)C(O)=C1CC[C@@H]1[C@@H]2CC[C@]2(C)C(=O)CC[C@@H]12 [Formestane] | 1.16 ± 0.45 | 0.866 ± 0.031 | 0.917 | 0.9657 ± 0.0071
CC(NC(C)(C)C)C(=O)c1cccc(Cl)c1 (configuration not stated) [Bupropion hydrochloride] | 0.797 ± 0.2 | 1.026 ± 0.0015 | 1 | 1.03 ± 0.011
CCC1=C[C@H]2CN3CCc4c([nH]c5ccccc45)[C@](C(=O)OC)(C2)[C@H]13 [Catharanthine] | 0.982 ± 0.32 | 1.07 ± 0.1 | 0.833 | 1 ± 0.032
O=c1[nH]c2ccccc2n1C1CCN(CCCC(c2ccc(F)cc2)c2ccc(F)cc2)CC1 [Pimozide] | 4.46 ± 1.6 | 0.673 ± 0.02 | 0 | 0.976 ± 0.099
CCn1cc(C(=O)O)c(=O)c2cc3c(cc21)OCO3 [Oxolinic acid] | 0.66 ± 0.37 | 1.06 ± 0.096 | 0.583 | 0.799 ± 0.024
CCN(C)C(=O)Oc1cccc([C@H](C)N(C)C)c1 [Rivastigmine] | 1.1 ± 0.33 | 0.8935 ± 0.007 | 0.917 | 0.9906 ± 0.0047
CC(C)(C)NCC(O)c1cc(Cl)c(N)c(Cl)c1 (configuration not stated) [Clenbuterol hydrochloride] | 1.04 ± 0.33 | 1.08 ± 0.032 | 0.75 | 1 ± 0.067
NCC(CC(=O)O)c1ccc(Cl)cc1 (racemic) [Baclofen (R,S)] | 0.757 ± 0.3 | 0.933 ± 0.0029 | 0.833 | 0.829 ± 0.056
COc1ccc(C(CN(C)C)C2(O)CCCCC2)cc1 (configuration not stated) [Venlafaxine] | 0.684 ± 0.13 | 1.023 ± 0.0059 | 0.917 | 0.925 ± 0.013
